The text below walks through data of PubChem BioAssay AID1159580 (chemical genetic matrix, 2015).

The assay is described as follows: chemical genetic growth profiling, strain panel (AID 1159580).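 Also: tested at 20 µM; growth read once vehicle control cultures reached saturation at 30 °C; 1 = growth at the plate median or of vehicle wells; lower values mean less growth of the strain.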 Conditions: growth OD.
[1] abbreviates: S. cerevisiae deletion strains, locus YAL013W, strain DEP1, stronger effect = lower value.
The mark [2] stands for this setting: S. cerevisiae deletion strains, locus YAL040C, strain CLN3, stronger effect = lower value.
Where [3] appears, read: S. cerevisiae deletion strains, locus YER002W, strain NOP16, stronger effect = lower value.
[4] abbreviates: S. cerevisiae deletion strains, locus YGR078C, strain PAC10, stronger effect = lower value.
The mark [5] stands for this setting: S. cerevisiae deletion strains, locus YNL128W, strain TEP1, stronger effect = lower value.
The mark [6] stands for this setting: S. cerevisiae deletion strains, locus YNL175C, strain NOP13, stronger effect = lower value.
Where [7] appears, read: S. cerevisiae deletion strains, locus YNL197C, strain WHI3, stronger effect = lower value.
The mark [8] stands for this setting: S. cerevisiae deletion strains, locus YNL224C, strain SQS1, stronger effect = lower value.
Where [9] appears, read: S. cerevisiae deletion strains, locus YNL322C, strain KRE1, stronger effect = lower value.
[10] abbreviates: S. cerevisiae deletion strains, locus YOR083W, strain WHI5 (second series), stronger effect = lower value.
The mark [11] stands for this setting: S. cerevisiae deletion strains, locus YMR263W, strain SAP30, stronger effect = lower value.
Where [12] appears, read: S. cerevisiae deletion strains, locus YPL055C, strain LGE1, stronger effect = lower value.

SMILES strings stand for the structures. In all, about 5,500 compounds went through this assay and about 2,000 (36%) were called active. Not shown: some 18% with an inconclusive outcome. The list shows a part of the results. Values without a mark were called inactive. Rule as the data show it: active = normalized growth mostly below about 0.91 (no sharp cut-off); inconclusive = no clear call, values can overlap the other calls; inactive = mostly above about 0.92.

`CC(C)(C)c1ccc(S(=O)(=O)/C=C/C#N)cc1`: the normalized growth under setting [1] was 0.234 (active); the normalized growth under setting [2] was 0.0822 (active); the normalized growth under setting [3] is 0.139 (active); the normalized growth under setting [4] is 0.0608 (active); the normalized growth under setting [5] is 0.0795 (active); the normalized growth under setting [6] is 0.227 (active). For the same molecule, the normalized growth runs as follows: under setting [7], 0.0935 (active); under setting [8], 0.255 (active); under setting [9], 1.01; under setting [10], 0.0681 (active).
Turning to `Cn1nccc1NS(=O)(=O)c1ccc(C(C)(C)C)cc1`, the normalized growth is 0.982 under setting [1]; 0.97 (S. cerevisiae deletion strains, locus YBR229C, strain ROT2, stronger effect = lower value); 0.982 (S. cerevisiae deletion strains, locus YCL061C, strain MRC1, stronger effect = lower value); 0.983 (S. cerevisiae deletion strains, locus YDL101C, strain DUN1, stronger effect = lower value); 0.992 (S. cerevisiae deletion strains, locus YDR150W, strain NUM1, stronger effect = lower value); 0.984 (S. cerevisiae deletion strains, locus YEL061C, strain CIN8, stronger effect = lower value). In addition, the normalized growth is, setting by setting: under setting [4], 0.985; (S. cerevisiae deletion strains, locus YGR229C, strain SMI1, stronger effect = lower value) 0.981; (S. cerevisiae deletion strains, locus YHR030C, strain SLT2, stronger effect = lower value) 0.948; (S. cerevisiae deletion strains, locus YHR087W, strain rtc3, stronger effect = lower value) 0.973; (S. cerevisiae deletion strains, locus YJR043C, strain POL32, stronger effect = lower value) 0.978; (S. cerevisiae deletion strains, locus YJR075W, strain HOC1, stronger effect = lower value) 0.987. Besides, the normalized growth is 0.96 (S. cerevisiae deletion strains, locus YKL190W, strain CNB1, stronger effect = lower value); 0.92 (S. cerevisiae deletion strains, locus YLR039C, strain RIC1, stronger effect = lower value); 0.975 (S. cerevisiae deletion strains, locus YLR058C, strain SHM2 (second series), stronger effect = lower value); 1.08 (S. cerevisiae deletion strains, locus YLR085C, strain ARP6, stronger effect = lower value); 0.82 (S. cerevisiae deletion strains, locus YLR262C, strain YPT6, stronger effect = lower value); 1.03 (S. cerevisiae deletion strains, locus YML094W, strain GIM5, stronger effect = lower value). Also, the normalized growth is, setting by setting: (S. cerevisiae deletion strains, locus YMR219W, strain ESC1, stronger effect = lower value) 0.985; under setting [11], 0.979; under setting [5], 0.968; (S. cerevisiae deletion strains, locus YNL153C, strain GIM3, stronger effect = lower value) 0.989; (S. cerevisiae deletion strains, locus YNL298W, strain CLA4 (second series), stronger effect = lower value) 0.948; under setting [9], 0.98. Moreover, the normalized growth (S. cerevisiae deletion strains, locus YNR030W, strain Alg12, stronger effect = lower value) was 1; the normalized growth under setting [12] is 1.03; the normalized growth (S. cerevisiae deletion strains, locus YPL241C, strain CIN2, stronger effect = lower value) is 1.01; the normalized growth (S. cerevisiae deletion strains, locus YPR135W, strain CTF4, stronger effect = lower value) is 0.929; the normalized growth (S. cerevisiae strains, strain wild type, stronger effect = lower value) is 0.959.
Consider `OC[C@H]1O[C@@H](n2cnc3c(NC4CCCCC4)ncnc32)[C@H](O)[C@@H]1O`, for which the normalized growth by setting is: under setting [2], 1.04; (S. cerevisiae deletion strains, locus YCL061C, strain MRC1 (second series), stronger effect = lower value) 1.01; (S. cerevisiae deletion strains, locus YDR363W, strain ESC2, stronger effect = lower value) 0.994; under setting [3], 1.01; under setting [4], 1.05; under setting [11], 1.01. Also, the normalized growth is 1.01 (S. cerevisiae deletion strains, locus YMR307W, strain GAS1, stronger effect = lower value); 1.01 under setting [6]; 1.01 under setting [7]; 1 under setting [8]; 1.02 under setting [9]; 0.984 under setting [10]. Also, the normalized growth under setting [12] was 0.995.
